The nature of this assay: In vitro enzyme assay to detect hydrolysis of chlorophenol red-beta-D-[…] directly proportional to the number of Toxoplasma stably expressing beta-galactosidase. Also noted: scale not given: in the data most compounds retested in dose-response had high values. Format: functional, organism-based, Toxoplasma gondii.

Each structure is given as a SMILES string. Among all 85,000 compounds or so, about 440 (0.52%) showed an effect of 50% or more. Only a selection was taken, and strong results are over-represented in it overall.

Regarding `CN1CCN(C)C2(CCN(C(=O)C(C)(C)O)CC2)C1`, the “Percent Effect” value (50 µM) was 7.866%.

In the case of `O=C(NC1CC1)C1CCCN1c1ccc2nnnn2n1` (stereo not given), the “Percent Effect” value (50 µM) turned out to be 14.68%.

`Cc1cc(CN2CCC3(CC2)COC(COc2ccccn2)C3)no1` (stereo not given): the “Percent Effect” value (10 µM) is reported as 96.36%.

With `Cc1ccc(-c2cc(C(=O)NCCN3CCOCC3)n[nH]2)s1`, where the note is “10 µM”, the “Percent Effect” value was 27.02%.

Consider `CC(C)C1=NOC2(CCN(Cc3c[nH]c4ccccc34)CC2)C1`, for which, where the note is “10 µM”, the “Percent Effect” value is given as 33.52%.

Consider `NC1CCN(CC2CC2)CC1`, for which the “Percent Effect” value (50 µM) worked out at 2.288%.

For the compound `CCC1=NC(SCC(=O)c2ccc(C)cc2)c2cc(CC)sc2N1` (stereo not given), the “Percent Effect” value (10 µM) was 65.66%.

As for `Cc1nc(C2(NCc3c(C)nn(C)c3N3CCOCC3)CCC2)no1`, where the note is “10 µM”, the “Percent Effect” value came to 56.3%.

Take `CNc1ncc2c(n1)CN(C1CC(C)(C)NC(C)(C)C1)C2=O`: under “10 µM”, the “Percent Effect” value amounted to -1.01%.

For the compound `OC[C@@H]1CCCN1c1nccc(-c2c[nH]nc2-c2ccncc2)n1`, where the note is “10 µM”, the “Percent Effect” value stood at -24.25%.

With `Cc1nc(NCc2ccccn2)c2c(n1)c(C)nn2C`, the “Percent Effect” value (10 µM) is reported as 13.62%.

On to `CCS(=O)(=O)NCCCN(C)C1CCSC1` (stereo not given), for which the “Percent Effect” value (50 µM) came to -2.223%.

In the case of `CCOC(CNC(=O)c1ccnn1C)c1ccccc1` (stereo not given), under “50 µM”, the “Percent Effect” value is reported as -0.4622%.

Consider `CN(C)S(=O)(=O)c1ccc(-c2nc(C#N)c(NC3CCCCC3)o2)o1`, for which the “Percent Effect” value (10 µM) is 3.806%.

Turning to `Cc1[nH]c2ccccc2c1-c1ccnc(NCCN2CCOCC2)n1`, where the note is “10 µM”, the “Percent Effect” value stood at -5.812%.

As to `O=C(NC(C1CCNCC1)[C@H]1C[C@H](O)C1)C1CC=CC1` (stereo not given in full), the “Percent Effect” value (50 µM) was -3.099%.

In the case of `O=C(NCCN1CCOCC1)c1ccc(-n2ccc3ccccc32)s1`, the “Percent Effect” value (10 µM) is -1.22%.

For the compound `CCn1cc(CN(C)S(=O)(=O)c2ccc(Cl)cc2)cn1`, the “Percent Effect” value (10 µM) is 4.304%.

Consider `N#Cc1cccc(NC(=O)NC2CCS(=O)(=O)C2)c1` (stereo not given), for which the “Percent Effect” value (50 µM) is 1.062%.

For `CCC(=O)N(c1ccc(Cl)cc1)C1C=CS(=O)(=O)C1` (stereo not given), the “Percent Effect” value (50 µM) is reported as -0.8656%.

For the compound `Cc1cc(C)cc(-n2ncc3c2CCCC3N)c1` (stereo not given), the “Percent Effect” value (10 µM) is 16.38%.

Consider `CCNC(=O)CN1CCN(Cc2cccnc2N)CC1`, for which the “Percent Effect” value (50 µM) is 3.908%.

In the case of `CC(C)CNc1nc(C(=O)/N=c2\[nH]nc(C(C)(C)C)s2)cs1`, the “Percent Effect” value (10 µM) is on record as 0.3064%.

Take `CC(CCc1ccc(O)cc1)NCCN1CCOCC1` (stereo not given): the “Percent Effect” value (50 µM) is listed as -1.81%.

Take `CCNC(=O)CN1CCCC(c2nccn2CC)C1` (stereo not given): the “Percent Effect” value (50 µM) is recorded as 95.83%.

As to `CN1CCc2nc(NC(=O)c3cncc(Br)c3)sc2C1`, under “50 µM”, the “Percent Effect” value is -4.285%.

For the compound `O=C(CCC1CCCCC1)N1CC[S+]([O-])CC1`, the “Percent Effect” value (50 µM) is -3.074%.

With `CC1CCC(N2Cc3nc(N)ncc3C2=O)CC1` (stereo not given), the “Percent Effect” value (10 µM) came to -0.06734%.

For the compound `COCCc1noc(C2CNC2)n1`, the “Percent Effect” value (50 µM) is -4.923%.

`COCC1CN(C(=O)Cc2cccs2)Cc2nnn(C)c21` (stereo not given): the “Percent Effect” value (10 µM) is listed as 4.219%.

As for `COc1ccc(S(=O)(=O)N2C[C@H]3CNC[C@@H](C2)O3)cc1`, the “Percent Effect” value (50 µM) is -2.543%.

On to `CC(C)N1CCCN(c2nc(-c3cccnc3)nc3c2cnn3C)CC1`, for which the “Percent Effect” value (10 µM) is listed as 55.95%.

In the case of `CC1CCCN(C(=O)c2cc(O)nc3ccccc23)C1` (stereo not given), the “Percent Effect” value (50 µM) is reported as 6.15%.

On to `O=C1CCc2ccccc2N1Cc1ncccn1`, for which, where the note is “50 µM”, the “Percent Effect” value is given as 0.3291%.

With `Cc1noc(C(C)Nc2ccc3c(c2)CCC(=O)N3)n1` (stereo not given), the “Percent Effect” value (50 µM) worked out at -14.26%.

On to `CCC(Nc1cccc(OCC(F)(F)F)c1)C(N)=O` (stereo not given), for which the “Percent Effect” value (50 µM) is -6.008%.

On to `CN(Cc1ccccc1)C1(CN)CCC1`, for which the “Percent Effect” value (50 µM) is reported as -8.467%.

As for `O=C(NC1CCc2ccc(F)cc21)c1c[nH]nn1` (stereo not given), where the note is “50 µM”, the “Percent Effect” value is given as 10.36%.

For the compound `CC(O)CN1CCN(Cc2cccc(C(=O)N3CCCCC3)c2)CC1` (stereo not given), the “Percent Effect” value (10 µM) was found to be 67.87%.

For the compound `CC(=O)Nc1ncc(S(=O)(=O)Nc2cccc(C)c2)s1`, the “Percent Effect” value (10 µM) came to 60.94%.

Take `COCc1cccc(C(=O)Nc2ccncc2)c1`: the “Percent Effect” value (50 µM) is on record as -8.978%.

As for `CC1(C)CN(c2nccnc2C#N)CCS1(=O)=O`, the “Percent Effect” value (50 µM) was -1.06%.

For the compound `CC1COCCN1CCNS(C)(=O)=O` (stereo not given), under “50 µM”, the “Percent Effect” value was -4.94%.

Regarding `O=C(O)C(F)(F)F.O=C([C@H]1CN(Cc2ccc(F)cc2)C[C@H]2OCC[C@@H]12)N1CCCO1`, the “Percent Effect” value (10 µM) is reported as 0.4926%.

With `c1csc(-c2noc(C3CCCOC3)n2)c1` (stereo not given), for the setting “10 µM”, the “Percent Effect” value was -3.059%.

For `O=C(COc1ccc2c(c1)OCO2)NCc1ccco1`, the “Percent Effect” value (10 µM) was -39.93%.

With `CCn1nc(C)c2nc(C(C)C)nc(NCCCn3ccnc3)c21`, for the setting “10 µM”, the “Percent Effect” value was 76.16%.

For `CC(O)C(=O)Nc1ccc(Cl)c(OC(F)F)c1` (stereo not given), the “Percent Effect” value (50 µM) is given as -7.05%.

`COCCNc1nnc(-c2cnc(C)cn2)s1`: the “Percent Effect” value (10 µM) worked out at -7.364%.

As to `Cn1ncc(C(=O)N2CCN(C(=O)c3ccco3)CC2)c1Cl`, under “10 µM”, the “Percent Effect” value is 75.62%.

As for `CCc1c(C)nc(-n2nc(C3CC3)cc2NC(C)=O)[nH]c1=O`, under “10 µM”, the “Percent Effect” value is given as -1.935%.

As for `CN1CCN(Cc2c(-c3ccco3)[nH]c3ncccc23)CC1`, the “Percent Effect” value (10 µM) was determined as 84.72%.

Regarding `COCC(=O)N1C[C@@H](OCc2ccncc2)[C@@H]2OCCC[C@@H]21.O=C(O)C(F)(F)F`, for the setting “10 µM”, the “Percent Effect” value is reported as 64.14%.

In the case of `COC(=O)c1cccc(NS(=O)(=O)c2cnc(NC(C)=O)s2)c1`, the “Percent Effect” value (10 µM) is -3.347%.

For `COc1cccc(-c2cccc(N3CCC(N[C@@H]4CCOC4)CC3)c2)c1`, the “Percent Effect” value (10 µM) is reported as 25.91%.

For `OCCNCCNCc1ccc(-c2cccc(Cl)c2)o1`, under “50 µM”, the “Percent Effect” value amounted to 71.47%.

With `Cn1nccc1C(N)=O`, the “Percent Effect” value (50 µM) is on record as -25%.

In the case of `COCCNc1nnc(-c2ccc(C)nc2)s1`, the “Percent Effect” value (10 µM) is reported as 91.21%.

Regarding `O=C(CSc1nnc[nH]1)NCc1ccc(Br)c(F)c1`, the “Percent Effect” value (50 µM) was -12.01%.

On to `CN(Cc1noc(C2CC2)n1)C1CCN(Cc2cccc(F)c2F)C1` (stereo not given), for which the “Percent Effect” value (10 µM) is on record as 67.09%.

Consider `Cc1cc(-c2nc(-c3cccc(CN4CCOCC4)c3)no2)no1`, for which the “Percent Effect” value (10 µM) was 8.772%.

For the compound `O=C(Nc1ccccn1)NC1CCN(c2ccccc2OC(F)F)C1` (stereo not given), the “Percent Effect” value (10 µM) came to 20.62%.

For `COC(=O)N1CCC(Nc2nnc(C(F)(F)F)s2)CC1`, where the note is “50 µM”, the “Percent Effect” value is listed as 9.072%.

For the compound `Cn1nnc(NC(=O)c2ccc(C#N)cc2F)n1`, the “Percent Effect” value (50 µM) is given as -8.268%.

As for `COc1ccc(NC(=O)CN)cc1Cl`, the “Percent Effect” value (50 µM) is reported as 1.653%.

As for `COc1ccccc1C1(CNc2snc(Cl)c2C#N)CCCC1`, the “Percent Effect” value (10 µM) is 2.513%.

As for `CCn1cc(CN(C)S(=O)(=O)c2ccccc2)cn1`, the “Percent Effect” value (10 µM) was 61.21%.

Consider `Cc1cccc(C2CCCN2)n1` (stereo not given), for which the “Percent Effect” value (50 µM) is -3.572%.

With `NC(=O)c1ccccc1COC(=O)c1ccsc1`, the “Percent Effect” value (50 µM) worked out at 4.513%.

As to `O=C1CCCCN1c1ccc(S(=O)(=O)NC2CC2)cc1`, under “50 µM”, the “Percent Effect” value was determined as 98.35%.

On to `Cc1ccc(C(=O)N2C[C@@H](CO)[C@H](N(C)C)C2)cc1`, for which the “Percent Effect” value (50 µM) is listed as 0.785%.

On to `CCc1n[nH]c(NC(=O)c2cc(C(C)=O)cs2)n1`, for which the “Percent Effect” value (50 µM) is -2.258%.

For the compound `NCc1ccc(OCC(F)F)cc1`, the “Percent Effect” value (50 µM) is -2.459%.

Consider `COCCCNc1ccc(Br)cn1`, for which, for the setting “50 µM”, the “Percent Effect” value worked out at 6.813%.

Consider `CC1Cc2ccccc2N1C(=O)c1ccccn1` (stereo not given), for which the “Percent Effect” value (50 µM) was 2.942%.

For `Nc1nc(N)nc(CN2CCCC2c2cccs2)n1` (stereo not given), for the setting “50 µM”, the “Percent Effect” value is recorded as 61.8%.

On to `Cc1c(-c2nc(-c3cccc(CN4CCOCC4)c3)no2)cnn1C`, for which the “Percent Effect” value (10 µM) is on record as 8.571%.

For the compound `CNc1ncc(C(=O)N2CCCC(Cc3ccccc3OC)C2)s1` (stereo not given), for the setting “10 µM”, the “Percent Effect” value turned out to be 65.23%.

As for `Cc1cscc1C(=O)NCCc1cncn1C`, under “50 µM”, the “Percent Effect” value is given as -7.221%.

For `CCN(Cc1nonc1C)C(=O)c1ccc(Br)o1`, the “Percent Effect” value (10 µM) is reported as -1.469%.
